Compound activity: PubChem, National Center for Advancing Translational Sciences (NCATS)
TDP1 cell noCPT: qHTS for Inhibitors of human tyrosyl-DNA phosphodiesterase 1 (TDP1): qHTS in cells in absence of CPT | DT40 Tdp1-/- hTDP1 cells, no CPT, ATP luminescence, 48 h | Potency, µM (series often up to 46.2 µM), without a hit: at the highest dose activity change, negative = growth inhibition, usual class: inhibitors | hit rate 15% among 420,000 | AID 686978, 2013; also: potency is read from the fitted curve at half-maximal effect; % is scaled to controls: 0 for no effect and ±100 for the full control effect; nearly all actives have a fitted effect of over 55% in size
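Growth of hTDP1-complemented DT40 Tdp1-knockout cells is measured by ATP luminescence after at least 48 hr compound exposure at 37 °C, with DMSO substituting for the 20 nM CPT used in the parallel screen.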
TGFb SMAD3 inh: qHTS for Inhibitors of TGF-b; AID 588855, 2011; Potency, µM (top dose mostly 46.1 µM), inactives show at the top dose activity, negative = inhibition, usual class: inhibitors; hit rate 1.2% among 410,000; HepG2 CAGA-GFP TGF-b/SMAD3 reporter, GFP fluorescence, 18 h; TGF-beta stimulated, 500 pg/mL final; also: potency is read from the fitted curve at half-maximal effect; % is scaled to controls: 0 for no effect and ±100 for the full control effect; nearly all actives have a fitted effect of over 65% in size
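TGF-beta reporter screen: HEPG2 CAGA-GFP, 1% FBS, 500 pg/mL TGF-beta final, 18 h; per-cell GFP summed per well; curves fitted and categorized by class.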
TDP1 inh: qHTS Assay for Inhibitors of Tyrosyl-DNA Phosphodiesterase (TDP1). recombinant TDP1, AlphaScreen DNA substrate cleavage. Potency, µM (highest dose often 130 µM), without a hit: at the top dose activity change, negative = inhibition, actives largely listed as inhibitors. Tyrosyl-DNA phosphodiesterase 1 (Homo sapiens), Q9NUW8. hit rate 0.28% among 350,000. AID 485290, 2010; also: potency is read from the fitted curve at half-maximal effect; % is scaled to controls: 0 for no effect and ±100 for the full control effect; nearly all actives have a fitted effect of over 40% in size
Target sequence (Q9NUW8 whole entry, looked up): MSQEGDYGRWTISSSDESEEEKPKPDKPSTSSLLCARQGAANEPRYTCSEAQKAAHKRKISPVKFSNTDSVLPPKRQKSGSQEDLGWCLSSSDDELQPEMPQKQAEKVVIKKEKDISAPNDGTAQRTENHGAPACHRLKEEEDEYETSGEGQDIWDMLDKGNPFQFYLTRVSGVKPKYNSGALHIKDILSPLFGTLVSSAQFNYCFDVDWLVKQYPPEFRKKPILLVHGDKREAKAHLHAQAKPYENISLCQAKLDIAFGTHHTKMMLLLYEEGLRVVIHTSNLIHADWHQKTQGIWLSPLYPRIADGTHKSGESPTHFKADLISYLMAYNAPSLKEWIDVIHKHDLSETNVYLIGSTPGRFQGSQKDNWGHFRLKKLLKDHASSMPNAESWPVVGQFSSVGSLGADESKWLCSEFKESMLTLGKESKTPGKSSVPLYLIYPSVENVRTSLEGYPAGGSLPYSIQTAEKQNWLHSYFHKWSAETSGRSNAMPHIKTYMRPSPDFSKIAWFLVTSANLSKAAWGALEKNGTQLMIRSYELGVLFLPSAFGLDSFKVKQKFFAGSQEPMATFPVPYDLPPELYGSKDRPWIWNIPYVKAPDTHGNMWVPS
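Signal: AlphaScreen proximity between streptavidin donor and anti-FITC acceptor beads on intact substrate. Reaction: Tdp1 1 nM, substrate 15 nM final, 5 min RT after 15 min compound preincubation.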
HepG2 viability: qHTS for Inhibitors of TGF-b: Cytotox Counterscreen | HepG2 CAGA-GFP viability, ATP luminescence, 18 h | Potency, µM (top dose mostly 46.1 µM), for the others: at the top dose activity change, negative = cytotoxicity, most hits filed as cytotoxic | hit rate 0.76% among 410,000; also: potency is read from the fitted curve at half-maximal effect
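CellTiter-Glo luminescence gave cytotoxicity after 18 hours at 37 degrees C. The cells were HepG2 CAGA-GFP in 1% FBS DMEM, stimulated with 500 pg/mL TGF-beta after compound addition. %Activity was normalised to no-cell wells (complete cell-killing) and DMSO (no toxicity), and curves were fitted and classified.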
IL-1B inflam inh: qHTS for Inhibitors of Inflammasome Signaling: IL-1-beta AlphaLISA Primary Screen. THP-1 LPS/ATP IL-1B secretion, AlphaLISA, 16 h; active compounds read low. activity change, % at 57.5 µM. hit rate 4.7% among 360,000. AID 743279, 2014; in the data active = activity change below about -50%; inconclusive = mostly about -30% to -49%; also: % is scaled to controls: 0 for no effect and ±100 for the full control effect
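THP-1 cells pretreated 1 hr with compounds (up to 57.5 uM final), then stimulated with LPS (250 ng/mL final) plus ATP (1.25 mM final); secreted IL-1B measured by AlphaLISA after 16 hr, decreased signal indicating inhibition.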
TDP1 cell CPT: qHTS for Inhibitors of human tyrosyl-DNA phosphodiesterase 1 (TDP1): qHTS in cells in presence of CPT; chicken DT40 Tdp1-/-;hTDP1 cells + 20 nM CPT, ATP luminescence, 48 h; Potency, µM (series often up to 46.2 µM), without a hit: at the top dose activity change, negative = growth inhibition, hits mostly inhibitors; hit rate 12% among 420,000; AID 686979, 2013; also: potency is read from the fitted curve at half-maximal effect; % is scaled to controls: 0 for no effect and ±100 for the full control effect; nearly all actives have a fitted effect of over 55% in size
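Cell growth measured by CellTiter-Glo luminescence after a minimum 48 h, 37 C compound exposure with 20 nM CPT in Tdp1-knockout DT40 cells stably expressing hTDP1, seeded 400/well; qHTS titration format.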
Numbers without * were called inactive. Only some compounds are listed: those with a hit (about 18% of all), similar ones and a draw of the others. Unless noted, calls follow the shape of the dose curve; as a rule, active = well fitted curve in the direction sought with a large enough effect; inconclusive = small, poorly fitted or top-dose-only effect, or another doubt; inactive = no such curve, though single readings can be large; an effect the other way counts as inactive or inconclusive.

How did O=C(Oc1ccc(/C=N/Nc2nc(N3CCCCC3)nc(N3CCCCC3)n2)cc1)c1ccco1 do in these assays?
TDP1 cell noCPT: 16µM*; TGFb SMAD3 inh: 0%; TDP1 inh: 4%; HepG2 viability: -4%; IL-1B inflam inh: -2; TDP1 cell CPT: inconclusive

What do the screens show for `O=C(NCCC(=O)N1CCN(c2ccccn2)CC1)c1ccc(Br)cc1`?
TDP1 cell noCPT: -28%; TGFb SMAD3 inh: 11%; TDP1 inh: -8%; HepG2 viability: -9%; IL-1B inflam inh: -5; TDP1 cell CPT: -8%

What do the screens show for `COc1ccc(C(=O)/C=C/c2ccccc2)c(O)c1`?
TDP1 cell noCPT: 23µM*; TGFb SMAD3 inh: inconclusive; TDP1 inh: 6%; HepG2 viability: -56%; IL-1B inflam inh: -99*; TDP1 cell CPT: inconclusive

How did Cc1ccccc1C(=O)N1CCC(C(=O)N2CCCc3ccccc32)CC1 do in these assays?
TDP1 cell noCPT: inconclusive; TGFb SMAD3 inh: -29%; TDP1 inh: 2%; HepG2 viability: -8%; IL-1B inflam inh: 21; TDP1 cell CPT: inconclusive

Results for COc1ccc2cc(C(=O)C3CCCN(Cc4ccccn4)C3)ccc2c1 (configuration not stated) ?
TDP1 cell noCPT: 18µM*; TGFb SMAD3 inh: inconclusive; TDP1 inh: 0%; HepG2 viability: -44%; IL-1B inflam inh: -27; TDP1 cell CPT: inconclusive

What do the screens show for `Cc1ccc(OCCNC(=O)Cc2ccc(F)cc2)cc1`?
TDP1 cell noCPT: -27%; TGFb SMAD3 inh: inconclusive; TDP1 inh: -3%; HepG2 viability: 6%; IL-1B inflam inh: 31; TDP1 cell CPT: -11%

Results for Cc1nonc1C(=O)N/N=C/c1ccc([N+](=O)[O-])o1 ?
TDP1 cell noCPT: 18µM*; TGFb SMAD3 inh: inconclusive; TDP1 inh: -7%; HepG2 viability: -90%; IL-1B inflam inh: -1; TDP1 cell CPT: 5.8µM*

How did NS(=O)(=O)c1cc(C(=O)OCC(=O)Nc2ccc(Cl)cc2[N+](=O)[O-])ccc1Cl do in these assays?
TDP1 cell noCPT: -6%; TGFb SMAD3 inh: 1%; TDP1 inh: 9%; HepG2 viability: 6%; IL-1B inflam inh: 72; TDP1 cell CPT: -8%

What do the screens show for `COc1ccc(C2C=C(c3ccccc3)Nc3ncnn32)cc1` (configuration not stated)?
TDP1 cell noCPT: inconclusive; TGFb SMAD3 inh: 3%; TDP1 inh: 9%; HepG2 viability: -33%; IL-1B inflam inh: -19; TDP1 cell CPT: 18µM*

Results for CC1=C(C(=O)N2CCOCC2)CC(CC(=O)NCC2CCCCC2)C(=O)N1Cc1ccc(C(C)(C)C)cc1 (configuration not stated) ?
TDP1 cell noCPT: inconclusive; TGFb SMAD3 inh: -14%; HepG2 viability: -12%; IL-1B inflam inh: -53*; TDP1 cell CPT: 18µM*

How did COCCN=c1scc(-c2cc(OC)c(OC)c(OC)c2)n1/N=C/c1c(C)[nH]c2ccccc12 do in these assays?
TDP1 cell noCPT: 18µM*; TGFb SMAD3 inh: inconclusive; TDP1 inh: 8%; HepG2 viability: -12%; IL-1B inflam inh: inconclusive; TDP1 cell CPT: inconclusive

Results for CSc1cccc(NC(=O)C2CCN(S(=O)(=O)c3ccc4[nH]c5c(c4c3)CCCCC5)CC2)c1 ?
TDP1 cell noCPT: 21µM*; TGFb SMAD3 inh: inconclusive; TDP1 inh: 11%; HepG2 viability: -25%; TDP1 cell CPT: inconclusive

How did CC1CCN(C(=O)Cn2cc(SCC(=O)Nc3ccccc3C(F)(F)F)c3ccccc32)CC1 do in these assays?
TDP1 cell noCPT: 21µM*; TGFb SMAD3 inh: inconclusive; TDP1 inh: 0%; HepG2 viability: -15%; TDP1 cell CPT: inconclusive

Results for COc1ccc(OC)c(S(=O)(=O)Nc2ccc3oc(C)c(C(C)=O)c3c2)c1 ?
TDP1 cell noCPT: 15µM*; TGFb SMAD3 inh: -18%; HepG2 viability: -14%; IL-1B inflam inh: 22; TDP1 cell CPT: 16µM*

Results for COc1ccc(CN(Cc2ccccc2)C(=O)CN2CCN(C)CC2)cc1COc1ccc(NC(C)=O)cc1 ?
TDP1 cell noCPT: 18µM*; TDP1 inh: -8%; TDP1 cell CPT: inconclusive

Results for COc1ccc(NS(=O)(=O)c2cnc(N)nc2)cc1Cl ?
TDP1 cell noCPT: -15%; TGFb SMAD3 inh: -18%; TDP1 inh: 5%; HepG2 viability: -2%; TDP1 cell CPT: 4%

Results for COc1ccccc1Cn1c(C)nc2ccccc21 ?
TDP1 cell noCPT: inconclusive; TGFb SMAD3 inh: 20%; TDP1 inh: 6%; HepG2 viability: 33%; TDP1 cell CPT: -28%

Results for Cc1ccc(-n2ncc3c2CC(C)(C)CC3NC(=O)CCN2CCCO2)cc1 (configuration not stated) ?
TDP1 cell noCPT: 2%; TGFb SMAD3 inh: -2%; TDP1 inh: 4%; HepG2 viability: 2%; IL-1B inflam inh: 3; TDP1 cell CPT: -11%

How did COc1ccccc1-c1ccnc(-n2ncc(C(=O)NC(C)(C)CO)c2C2CC2)n1 do in these assays?
TDP1 cell noCPT: -6%; TDP1 cell CPT: 3%

What do the screens show for `COc1ccc(CNC(=O)CSc2c3c(nc4ccc(Cl)cc24)CCCC3)cc1`?
TDP1 cell noCPT: inconclusive; TGFb SMAD3 inh: -32%; TDP1 inh: 0%; HepG2 viability: -32%; TDP1 cell CPT: inconclusive

What do the screens show for `Cc1cc(C)c(NC(=O)COc2ccc3c(C)cc(=O)oc3c2)c(C)c1`?
TDP1 cell noCPT: inconclusive; TGFb SMAD3 inh: -6%; HepG2 viability: -12%; TDP1 cell CPT: inconclusive

How did CS(=O)(=O)N1CCc2cc(C(=O)Nc3ccc(C(F)(F)F)cc3)ccc21 do in these assays?
TDP1 cell noCPT: 8.2µM*; TGFb SMAD3 inh: -20%; TDP1 inh: 5%; HepG2 viability: -23%; TDP1 cell CPT: 9.2µM*

Results for COc1ccc(CN2CC(=O)N3[C@H]4c5ccc(OC)cc5OC[C@@H]4[C@H](c4ccccc4)[C@]3(C)C2=O)cc1 ?
TDP1 cell noCPT: 18µM*; TGFb SMAD3 inh: -1%; TDP1 inh: 2%; HepG2 viability: -33%; IL-1B inflam inh: -19; TDP1 cell CPT: inconclusive

What do the screens show for `Cc1cc(C)cc(NC(=O)C2CCCN2S(=O)(=O)c2ccc3c(c2)CCCC(=O)N3)c1` (configuration not stated)?
TDP1 cell noCPT: inconclusive; TGFb SMAD3 inh: -24%; TDP1 inh: 5%; HepG2 viability: -27%; TDP1 cell CPT: inconclusive
